Active and inactive are the calls of the source. Unless noted, no rule for the calls is given here.
Columns and labels:
[1] = tested on: XIP peptide (Xip251-270) binding; experiment: small-molecule binders of XIP peptide, primary screen, biochemical, small-molecule microarray, fluorescence 635/667 nm, 0.1 µg/mL protein (AID 1182); details: fluorescent protein binding, 635 nm, higher = more signal, called active from +8 up or from −8 down
XIP peptide (Xip251-270) = experiment: small-molecule binders of XIP peptide, primary screen, biochemical, small-molecule microarray, fluorescence 635/667 nm, 0.5 µg/mL protein (AID 1183); details: small-molecule microarray binding, fluorescence 635 nm; higher = more signal
[2] = Plasmodium falciparum growth inhibition, primary screen, strain 3D7, DAPI fluorescence, 100 nL (AID 1184);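 also: parasites grown inside human red blood cells in medium with human serum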; details: P. falciparum 3D7 growth, 3 d, higher = more signal
[3] = target: Homeobox protein Hox-A13 (Mus musculus) (UniProt Q62424); experiment: inhibitors of HoxA13-DNA binding, primary screen, biochemical, fluorescence polarization, labeled oligonucleotide (AID 1185); details: 15 min, higher = more signal, called active from +8 up or from −8 down
[4] = inhibitors of hydroxyurea-induced Chk1 phosphorylation, primary screen, imaging, HeLa, phospho-Chk1 antibody, percent positive cells (AID 1186); details: hydroxyurea-induced phospho-Chk1 immunofluorescence imaging, higher = more signal
[5] = inhibitors of hydroxyurea-induced Chk1 phosphorylation, primary screen, imaging, HeLa, phospho-Chk1 nuclear intensity (AID 1187); details: hydroxyurea-induced phospho-Chk1 immunofluorescence imaging, higher = more signal

Chain of Homeobox protein Hox-A13 (Mus musculus) (Q62424 whole entry, looked up): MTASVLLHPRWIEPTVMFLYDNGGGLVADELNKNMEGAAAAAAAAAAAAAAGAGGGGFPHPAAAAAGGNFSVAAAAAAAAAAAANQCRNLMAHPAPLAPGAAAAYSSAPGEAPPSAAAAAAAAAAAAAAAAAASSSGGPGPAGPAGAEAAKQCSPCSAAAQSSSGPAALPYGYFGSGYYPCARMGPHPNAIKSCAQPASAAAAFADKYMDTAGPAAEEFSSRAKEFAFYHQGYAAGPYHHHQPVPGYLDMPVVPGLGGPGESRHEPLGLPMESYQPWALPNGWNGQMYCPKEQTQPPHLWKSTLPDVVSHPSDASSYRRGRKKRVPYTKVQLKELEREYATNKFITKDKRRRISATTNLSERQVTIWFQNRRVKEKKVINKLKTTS

Row | SMILES | composite z-score [1] | composite z-score (XIP peptide (Xip251-270)) | z-score [2] | z-score [3] | z-score [4] | z-score [5]
1 | CC(C)OC(=O)C1=CCC(c2cccc(Cl)c2)O1 (configuration not stated) | 0.0142 (inactive) | 0.677 | -1.39 | -0.554 (inactive) | 0.147 (inactive) | 0.0282 (inactive)
2 | C=CCOC(=O)[C@@H]1[C@H]2C(=O)O[C@H](c3ccccc3)[C@H](c3ccccc3)N2[C@H](c2ccc(OCCOC(=O)[C@H]3C[C@H]4C(=O)N[C@@H](CCCC[N+](C)(C)C)C(=O)N4[C@H]3c3cccc(OCCO)c3)cc2)[C@@]12C(=O)Nc1ccc(I)cc12 | 1.31 (inactive) | 0.646 | -1.82 | 1.38 (inactive) | -0.118 (inactive) | -0.176 (inactive)
3 | COc1ccc([Si](C)(C)[C@H]2[C@H](CC(=O)N3Cc4ccccc4C[C@H]3CO)O[C@@]3(C(=O)N(Cc4cccc(I)c4)c4ccccc43)[C@@H]2C)cc1 | -0.276 (inactive) | 0.287 | -2.37 | -2.66 (inactive) | -1.22 (inactive) | -0.541 (inactive)
4 | CCN(CC)c1ccc(N2CC=CC34O[C@@H]5/C=C\CCC(C)OC(=O)C5[C@H]3C(=O)N(CCCCCCO)[C@@H]4C2=O)cc1 (some centres not stated) | 0.76 (inactive) | -0.0479 | 0.816 | -5.99 (inactive) | -0.632 (inactive) | -0.767 (inactive)
5 | C[N+](C)(C)CCCC[C@@H]1NC(=O)[C@H]2C[C@@H](C(=O)O)[C@@H](c3cccc(OCCO)c3)N2C1=O | 3.68 (inactive) | 0.809 | -0.255 | -0.304 (inactive) | 0.336 (inactive) | 0.213 (inactive)
6 | COC(=O)[C@@]1(Cc2ccc(F)cc2)[C@H]2c3cc(C(=O)N4CCCC4)n(Cc4ccc(Cl)c(C(F)(F)F)c4)c3C[C@H]2CN1C(=O)c1ccccc1 | 0.15 (inactive) | 0.625 | -1.45 | -2.22 (inactive) | 0.612 (inactive) | -0.126 (inactive)
7 | CN(C)CCCCCCNC(=O)[C@@H]1C[C@@H]2C(=O)NCC(=O)N2[C@@H]1c1cccc(OCCO)c1 | 0.096 (inactive) | 0.851 | 0.331 | -2.07 (inactive) | 0.491 (inactive) | 0.797 (inactive)
8 | CC1CC/C=C\[C@H]2OC34C=CCN(Cn5nnc6ccccc65)C(=O)[C@H]3N(CCCO)C(=O)[C@@H]4C2C(=O)O1 (some centres not stated) | 0.75 (inactive) | 0.13 | -0.0633 | -5.65 (inactive) | -0.86 (inactive) | -0.909 (inactive)
9 | COCCOC(=O)N1C(=O)[C@@]2(c3cc(C#Cc4ccc(OC)cc4)ccc31)[C@H](C(N)=O)[C@H]1C(=O)O[C@H](c3ccccc3)[C@H](c3ccccc3)N1[C@@H]2c1ccc(O)cc1 | -0.0197 (inactive) | 0.0645 | -1.69 | 2.03 (inactive) | -0.0863 (inactive) | 0.243 (inactive)
10 | CCOC(=O)C=Cc1cccc(OC)c1O | 0.0682 (inactive) | 0.36 | -1.24 | -0.697 (inactive) | -1.68 (inactive) | -1.49 (inactive)
11 | COCC1=C([C@H](O)CCc2ccccc2)[C@H](CO)[C@@H]2C(=O)N(Cc3ccccc3)C(=O)[C@@H]2C1 | -0.0534 (inactive) | 0.155 | -0.54 | -5.17 (inactive) | -0.955 (inactive) | -0.946 (inactive)
12 | O=C1OCC=C[C@H]2OC34C=CCN(CCN5CCOCC5)C(=O)[C@H]3N(CCCCCCO)C(=O)[C@@H]4[C@@H]12 (some centres not stated) | 0.304 (inactive) | -0.291 | -0.448 | -7.09 (inactive) | -1.52 (inactive) | -1.21 (inactive)
13 | CN(C)CCCC[C@@H]1NC(=O)[C@@H]2C[C@H](C(=O)NCc3ccc(F)cc3)[C@H](c3cccc(OCCO)c3)N2C1=O | 0.658 (inactive) | 0.813 | -0.459 | -3.36 (inactive) | 0.445 (inactive) | 0.314 (inactive)
14 | Cc1ccc(S[C@]2(C(=O)NCc3ccccc3)CC(=O)N(Cc3cc(C(F)(F)F)cc(C(F)(F)F)c3)[C@@H]2c2ccc(CO)cc2)cc1 | -0.384 (inactive) | 0.365 | -0.398 | -2.38 (inactive) | 0.199 (inactive) | 0.311 (inactive)
15 | O=C1C2C=CC(C(O)c3ccc(Br)cc3)N(n3cnnc3)C2C(=O)N1Cc1ccccc1 (configuration not stated) | 0.568 (inactive) | 0.76 | -0.084 | 0.314 (inactive) | -0.47 (inactive) | -0.618 (inactive)
16 | COC(=O)[C@@]1(Cc2ccc(OC)cc2)[C@H]2c3cc(C(=O)N4CCCC4)n(C[C@H](O)CO)c3C[C@H]2CN1C(=O)c1ccccc1 | 0.883 (inactive) | -0.197 | -1.17 | -5.13 (inactive) | 0.0578 (inactive) | -0.0868 (inactive)
17 | CN1C(=O)C2C(C1=O)C1C=C(c3ccc(CO)cc3)C2C(C2CC2)N1Cc1cc2c(cc1Br)OCO2 (configuration not stated) | 2.71 (inactive) | 0.832 | -2.16 | -4.5 (inactive) | -0.369 (inactive) | -0.327 (inactive)

Reference: PubChem BioAssay
